This passage reports AC50 and outcome results from PubChem BioAssay (EPA / NIEHS).

Results filed as inconclusive are left out. Activity calls are given as the source filed them. Rule for the calls, unless noted: active = hit-call score of the fitted dose curve at least 0.9, where 1 is the maximum; inactive = score below 0.9.

The first test in a line: CCTE_Mundy_HCI_iCellGluta_NOG_NeuriteLength: CCTE's Neurite Outgrowth Assay in iCellGluta cells for Neurite Length, Mundy Lab (AID 2284318; active = hit-call score of the fitted dose curve at least 0.9, where 1 is the maximum).
Conditions: not given
How it is done: CCTE_Mundy_HCI_iCellGluta_NOG is a multiplexed, cell-based-readout assay that uses iCell GlutaNeurons from FUJIFILM Cellular Dynamics, Inc. (FCDI), human glutamatergic enriched neurons derived from induced pluripotent stem (iPS) cells, with measurements taken at 50.33 hours after chemical dosing in a microplate: 96-well plate.CCTE_Mundy_HCI_iCellGluta_NOG_NeuriteLength is one of four components of the CCTE_Mundy_HCI_iCellGluta_NOG assay. It measures neurite outgrowth related to neurite length using High Content Imaging of fluorescently labelled markers.Data from the assay component CCTE_Mundy_HCI_iCellGluta_NOG_NeuriteLength was analyzed at the endpoint CCTE_Mundy_HCI_iCellGluta_NOG_NeuriteLength in the positive analysis fitting direction relative to DMSO as the negative control and baseline of activity. Using a type of morphology reporter, loss-of-signal activity can be used to understand developmental effects.
Exposure starts 2 hours post-plating by adding 10 ul of the working solution to 90 ul of media in the wells for a 1/10 dilution. Forty-eight hours after chemical treatment cells are fixed by direct addition of 100 ul of warm (37C) Dulbecco's phosphate buffered saline (DPBS) fixative solution containing 8% paraformaldehyde, 8% sucrose, and 0.1% of 3 mg/ml Hoechst 33342 into each well. Primary antibodies are prepared by dilution in Immunocytochemical Staining Buffer (ISB), 10X Dulbecco's PBS, 0.1% Saponin, 5% Bovine Serum Albumin, 0.5% NaN3 (Sodium Azide) and betaIII-tubulin (rabbit anti-betaIII-tubulin, 1:800) followed by Alexa Fluor-488 secondary (1:500) to label neuronal cell bodies and neurites. A Cellomics ArrayScan VTi HCS Reader is used for automated image acquisition and analysis of neurite outgrowth.
In the case of `CCC[CH2][Sn]([Cl])([CH2]CCC)[CH2]CCC`, the half-maximal activity concentration (AC50) (as a rule, the concentration at which the activity in the assay is half-maximal) is 0.163 µM (active).

For the compound `[O-][Cl+]O`, the half-maximal activity concentration (AC50) was 24 µM (active).

As to `CC(C)COC(=O)c1ccccc1C(=O)OCC(C)C`, the compound was called inactive.

On to `CN(C)[C@@H]1C(=O)C(C(N)=O)=C(O)[C@@]2(O)C(=O)C3=C(O)c4c(O)cccc4[C@@](C)(O)[C@H]3C[C@@H]12`, for which the AC50 is 23.3 µM (active).

`CNC(=O)Oc1cccc2c1OC(C)(C)C2`: the concentration at half-maximal activity (AC50) was 49.6 µM (active).

Take `COP(=S)(OC)SCN1C(=O)c2ccccc2C1=O`: the AC50 is 92.2 µM (active).

`COC(=O)Nc1nc2ccccc2[nH]1`: the compound was called inactive.

Regarding `CCCCOC(=O)c1ccccc1C(=O)OCc1ccccc1`, the outcome was inactive.

A short description of another test: CCTE_Deisenroth_5AR_NBTE_donor: CCTE's 5alpha-reductase NanoBRET Target Engagement Assay […], Deisenroth Lab (AID 2284319). Particulars: actives raise or lower the signal. In a few lines: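 HEK293T cells were reverse transfected with an SRD5A2-NanoLuc vector for 20 h, exposed to test chemical (8 points, 10 nM - 29.9 uM) for 3 h, then testosterone tracer for 2 h more. Donor luminescence (460 nm) was read; bidirectional fit versus DMSO.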
Regarding `CCC[CH2][Sn]([Cl])([CH2]CCC)[CH2]CCC`, the half-maximal activity concentration (AC50) is 4.88 µM (active).

Take `CCCCCCCCn1sccc1=O`: the AC50 was 72.7 µM (active).

Regarding `Cc1ccc(N)c(N)c1`, the call was inactive.

On to `Cc1cc(N=Nc2ccccc2C)ccc1N`, for which the AC50 was 40.6 µM (active).

Turning to `[Cl-].[Cl-].[Hg+2]`, the AC50 was 74.8 µM (active).

For the compound `C[C@]12C=CC3=C4CCC(=O)C=C4CC[C@H]3[C@@H]1CC[C@@H]2O`, the call was inactive.

For the compound `Nc1ccc(N=Nc2ccccc2)cc1`, the concentration at half-maximal activity (AC50) was 23.8 µM (active).

For `CC(C)(O)c1cnn2c(-c3ccc(F)c(-c4c(F)cccc4C#N)c3)cnc2n1`, the outcome was inactive.

In the case of `c1ccc2c(c1)-c1cccc3cccc-2c13`, the compound was classed as inactive.

Regarding `COc1cc(C=O)cc2c1[C@H](COC(N)=O)[C@]1(OC(C)=O)ON2C[C@H]2[C@@H]1N2C(C)=O`, the compound was classed as inactive.
